Data as given in PubChem BioAssay AID1045 (SRMLSC, 2008).
Out of some 1,500 compounds screened, about 1,400 (93%) were called active. No rule for the calls is given here. So high a share suggests a set chosen from earlier hits. A selection follows. Entries with a potency or affinity are not part of this list.

Assay: growth suppression of beta-catenin-knockout colon cells, dose response, cell-based, HCT116, human colon tumor (AID 1045)
Settings: CellTiter-Glo, 60 h; series mostly up to 30 µM

outcome, inactive:
Cc1[nH]nc2c1C(C1CC=CCC1)C(C#N)=C(N)O2 (stereo not drawn)
Cc1cc(C)c2c(=O)n(CC(=O)NCCCN3CCOCC3)sc2n1
N/C(=N\c1nc(C(F)(F)F)cc(=O)[nH]1)Nc1ccc(Cl)cc1
OCCn1c(C(F)(F)F)nc2ccccc21
COC(=O)Nc1nc2c(s1)CCCC2
O=C(N/N=C/c1ccc(O)c(O)c1O)/C(=C/c1ccc([N+](=O)[O-])cc1)NC(=O)c1ccccc1
COc1ccc(N2CCN(C(c3cc(OC)ccc3OC)c3nnnn3CC3CCCO3)CC2)cc1 (stereo not drawn)
Cc1cccc(CS(=O)(=O)c2nnc([C@H](Cc3ccccc3)NC(=O)OC(C)(C)C)o2)c1
CCCCS/C(N)=N/N=C/c1ccccc1O
CC(C)c1cc(=O)oc2c3c4c(cc12)CCCN4CCC3
CN1/C(=C\C(=S)NC(=O)c2ccc([N+](=O)[O-])cc2)C(C)(C)c2ccccc21
O=S(=O)(c1cccc2ccccc12)N1CCSC1
CCCCn1c(=NC(=O)c2ccco2)c(C(=O)OCC)cc2c(=O)n3ccccc3nc21
Cc1cc(Nc2ccccc2)nn1C(=O)c1ccccc1
CCCC(=O)Nc1ccc(C)c(O)c1
COC(=O)c1cc(OC)c(OC)cc1NC(=O)c1ccccc1
OC1(c2cccc(C(F)(F)F)c2)CCN(c2ccc(-c3ccccc3)nn2)CC1
CCN(CC)c1ccc(N=Cc2ccc(N(CC)CC)cc2O)cc1
CCCCNC(=O)Nc1c(C(=O)OC)[nH]c2ccc(C)cc12
CN(C)S(=O)(=O)c1cccc(NC(=O)COC(=O)c2cccc(S(=O)(=O)N3CCc4ccccc4C3)c2)c1
c1ccc2c(c1)CCCC2C1=NCCN1 (stereo not drawn)
O=C(Nc1cccc2ccccc12)c1onc2c1CCCC2
COc1ccc(NC(=O)CCCn2c(=O)c3sccc3n(Cc3ccccc3)c2=O)cc1
OC1C2CN3CCN(C2)CC1(Cc1ccccc1)C3 (stereo not drawn)
O=C(c1ccc2c(=O)n(CC3CCCO3)c(=S)[nH]c2c1)N1CCN(c2ccccc2)CC1 (stereo not drawn)
CCOC(=O)N1CCN(C(=O)c2nn(-c3ccc(C)cc3)c(=O)c3c2c2ccccc2n3C)CC1
C=CCNc1nnc(SC2CC(=O)N(c3ccc(OC)cc3)C2=O)s1 (stereo not drawn)
COc1ccc(S(=O)(=O)CCC(=O)N(C)c2ccc(OC)cc2OC)cc1
Cc1c(Cl)ccc2sc(NC(=O)CN3C(=O)c4ccccc4C3=O)nc12
CCCCN1C[C@H](O)[C@@H](O)[C@H](O)[C@H]1CO
O=C(COC(=O)c1cccnc1Nc1cccc(C(F)(F)F)c1)NCc1ccc2c(c1)OCO2
O=C(COC(=O)c1c2c(nc3ccccc13)CCCC2)Nc1ccc2c(c1)OCO2
CCOC(=O)Cn1c2ccccc2c2nc3ccccc3nc21
Cc1ccc(Cn2nc(C)c(NC(=O)CSc3nc4c(c(C(F)(F)F)n3)CCc3ccccc3-4)c2C)cc1
COc1ccc(CCn2c(N)c(C(=O)NCc3ccco3)c3nc4ccccc4nc32)cc1OC
COc1ccccc1CN=Cc1[nH]c2ccc(Br)c(Cl)c2c1O
COc1ccc(C(=O)OCC(=O)c2cc(OC)ccc2OC)c(OC)c1
O=C1[C@H]2[C@H]3[C@H](O)[C@H](O)C/C(=N\OC[C@@H](O)COCc4ccco4)[C@@H]3CC[C@H]2C(=O)N1c1ccc(F)cc1F
CCCNC(=O)OC[C@H]1O[C@H](CCO/N=C/[C@@H](NS(=O)(=O)c2ccc(C)cc2)[C@H](C)/C=C/CC(=O)OC)C=C[C@@H]1Oc1ccc(OC)cc1
O=C(Nc1ccccc1Cl)NC1(C(=O)N2CCCC2)CCCCC1
Cc1ccc(C(=O)c2coc3c2C(=O)C(=O)c2ccccc2-3)cc1
CCCC(=O)Nc1sc2c(c1C#N)CCCCC2
CCN1CCN(Cc2ccc(OCc3ccccc3)cc2)CC1
S=C(NCCc1ccc(Cl)cc1)Nc1ccc(Cl)cc1Cl
O=C(Nc1cccc(C(F)(F)F)c1)NC1CCCCC1
C=C1C(O)C[C@H]2C(=C)CCC3[C@H](OC(=O)[C@]3(O)CO)[C@@H]12 (stereo partly drawn)
Cc1ccc2cc3cc(C(=O)NCc4ccc5c(c4)OCO5)oc3nc2c1
Nc1nnc(SCc2ccc(Cl)cc2)s1
O=C(NC(=S)Nc1ccc2c(c1)OCO2)c1ccc(Cl)cc1
COC(=O)CN1C(C)=Nc2ccc(Br)cc2C1c1ccccc1 (stereo not drawn)
COC(=O)C1=C(C)N(Cc2ccco2)C(=O)N[C@@H]1c1cccc(C(F)(F)F)c1
CCN1CCN(c2cc(C)c3cc(NC(=O)c4ccc5c(c4)OCO5)ccc3n2)CC1
CCN(CC)S(=O)(=O)c1ccc(NC2CCCc3ccccc32)nc1 (stereo not drawn)
COc1ccc(-c2cc(C(F)(F)F)nc(S(C)(=O)=O)n2)cc1OC
O=C(Nc1cccc(-c2nnc(-c3ccccc3)o2)c1)C1CCCCC1
Cc1ccccc1NC(=O)c1ccc2c(c1)OCCO2
CSc1n[nH]c(NCc2cccs2)n1
Cc1cc(C)n(C(=O)CNc2ccc(C)c(C)c2)n1
CCCC/C(C)=N\NC(=O)CNS(=O)(=O)c1ccc([N+](=O)[O-])cc1
COc1ccc(-n2c(O)c(/C=N/NS(=O)(=O)c3ccc(C)cc3)c3ccccc3c2=O)cc1OC
COCCN1C(=O)c2oc3ccccc3c(=O)c2C1c1ccc(OC)c(OC)c1 (stereo not drawn)
O=C(Nc1cccc(C(F)(F)F)c1)/C(=C\c1ccco1)NC(=O)c1cccs1
O=C(Nc1ccc(-c2nc3ccccc3o2)cc1)c1cccnc1
O=C(NCc1ccco1)C1CCN(S(=O)(=O)Cc2ccccc2)CC1
CCOC(=O)c1c(-c2ccc(C)cc2)csc1NC(=O)/C(C#N)=C/c1ccc(O)c(OC)c1
CCn1c(Cc2ccc(OC)cc2)nnc1SCC(=O)Nc1cccc(C(=O)OC)c1
Cc1ccc(C(=O)NCCc2nnc(SCC(=O)Nc3nc(-c4ccccc4)cs3)n2C)cc1
COc1ccc(-c2cc(C(F)F)n3ncc(C(=O)n4ccnc4C)c3n2)cc1
